Experimental data reported in PubChem BioAssay (Tox21).
Several values for one entry are separate records, joined by “and”; a condition that tells them apart may be missing. Identical values can stand only once. Inconclusive results are not listed. Activity calls are given as the source filed them. Unless noted, calls follow the shape of the dose curve; as a rule, active = well fitted curve in the direction sought with a large enough effect in the repeat runs; inconclusive = weak or mixed curves; inactive = no such curve, though single readings can be large; an effect the other way counts as inactive or inconclusive.

Key:
[1] = qHTS assay to identify small molecule agonists of the endoplasmic reticulum stress response signaling pathway (AID 1159516; active = well fitted activation curve with a large enough effect in the signal ratio in the repeat runs, not every such curve was filed as active; the % refers to the signal ratio)
How it was run: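 Tox21 10K library screened in quantitative HTS format on ESRE-bla HeLa cells, a beta-lactamase reporter under ER stress response element control; 5 hr treatment, FRET read.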

[2] = qHTS assay to identify small molecule agonists of the AP-1 signaling pathway - cell viability counter screen (AID 1159525; calls by dose curve; also: nearly all actives have a fitted effect of over 55% in size)
How it was run: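 ME-180 AP-1-bla, 2500 cells/well, Opti-MEM + 0.5% dialyzed FBS; overnight 37 °C; cpd 15-pt titration, 5 h 37 °C; CellTiter-Glo 30 min RT; luminescence read; normalised to TOAB and DMSO controls.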

[3] = qHTS assay to identify small molecule agonists of the AP-1 signaling pathway (AID 1159526; calls by dose curve)
[4] = qHTS assay to identify small molecule agonists of the RXR signaling pathway - cell viability counter screen (AID 1159529); also: nearly all actives have a fitted effect of over 50% in size; also: potency is read from the fitted curve at half-maximal effect
How it was run: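 RXR-alpha-UAS-bla HEK 293T cells in medium with 2% charcoal-stripped FBS were preincubated 5 hr, then exposed to compounds for 16 hr at 37 C. Viability was read as CellTiter-Glo luminescence after 30 min at room temperature.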

[5] = qHTS assay to identify small molecule antagonists of the retinoic acid receptor (RAR) signaling pathway (AID 1159552; also: nearly all actives have a fitted effect of over 50% in size; also: potency is read from the fitted curve at half-maximal effect)
How it was run: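 RARE-luc C3RL4 cells; cpds + 1 uM (final) retinol, 6 hr, 37 C/5% CO2; luciferase reagent, 30 min RT, luminescence readout. Inhibitors of retinol-driven signal scored.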

[6] = qHTS assay to identify small molecule antagonists of the estrogen related receptor (ERR) signaling pathway - cell viability counter screen (AID 1224818);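 also: viability measured after 17.5 h of compound exposure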
How it was run: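 Cells carrying the ERR pathway reporter were seeded and incubated for 6 hours before compound addition. After a 17.5-hour exposure at 37 C, live-cell protease activity was measured by CellTiter-Fluor fluorescence following 30 minutes of incubation.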

[7] = qHTS assay to identify small molecule antagonists of the estrogen related receptor (ERR) signaling pathway (AID 1224819; also: potency is read from the fitted curve at half-maximal effect; nearly all actives have a fitted effect of over 50% in size)
How it was run: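 Compounds dissolved in DMSO were pin-transferred onto ERR cells that had been plated 6 h earlier, and cells were then incubated 18 h at 37 C; signal was luciferase luminescence via One-Glo.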

[8] = qHTS assay to identify small molecule agonists of the estrogen related receptor (ERR) signaling pathway (AID 1224820)
How it was run: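 ERR reporter cell line (from NTP), 2,000 cells/well, incubated 6 h before compound addition, then 18 h at 37 C. Luminescence measured 30 min after One-Glo reagent at room temperature.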

[9] = qHTS assay to identify small molecule agonists of the estrogen related receptor signaling pathway with the pleiotropic PPARgamma coactivator (PGC) (AID 1224823)
How it was run: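 PGC/ERR reporter cells seeded 6 h, then exposed to compounds (23 nL in DMSO) for 18 h at 37 C. One-Glo luciferase luminescence read after 30 min at room temperature.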

[10] = qHTS assay to identify small molecule antagonists of the vitamin D receptor (VDR) signaling pathway - cell viability counter screen (AID 743225); also: nearly all actives have a fitted effect of over 50% in size; also: potency is read from the fitted curve at half-maximal effect
How it was run: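 VDR-bla HEK 293T cells, 4 h pre-incubation at 37C, then compound plus 1-alpha,25-dihydroxyvitamin D3 (3 nM final) for 16 h. After the beta-lactamase FRET read, CellTiter-Glo was added to the same wells; luminescence after 30 min at room temperature.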

[11] = qHTS assay to identify small molecule agonists of the endoplasmic reticulum stress response signaling pathway - cell viability counter screen (AID 1159517; calls by dose curve; also: nearly all actives have a fitted effect of over 50% in size; also: potency is read from the fitted curve at half-maximal effect)
How it was run: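 CellTiter-Glo was added to wells already read for beta-lactamase FRET, and luminescence was recorded 30 min later. Cells: ESRE-bla HeLa, 1,500 per well, compound exposure 5 hr at 37 C.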

[12] = molecular target: Retinoic acid receptor RXR-alpha (Homo sapiens) (UniProt P19793); assay: qHTS assay to identify small molecule agonists of the RXR signaling pathway (AID 1159527; calls by dose curve; also: nearly all actives have a fitted effect of over 35% in size)
Sequence of Retinoic acid receptor RXR-alpha (Homo sapiens) (P19793 whole entry, looked up): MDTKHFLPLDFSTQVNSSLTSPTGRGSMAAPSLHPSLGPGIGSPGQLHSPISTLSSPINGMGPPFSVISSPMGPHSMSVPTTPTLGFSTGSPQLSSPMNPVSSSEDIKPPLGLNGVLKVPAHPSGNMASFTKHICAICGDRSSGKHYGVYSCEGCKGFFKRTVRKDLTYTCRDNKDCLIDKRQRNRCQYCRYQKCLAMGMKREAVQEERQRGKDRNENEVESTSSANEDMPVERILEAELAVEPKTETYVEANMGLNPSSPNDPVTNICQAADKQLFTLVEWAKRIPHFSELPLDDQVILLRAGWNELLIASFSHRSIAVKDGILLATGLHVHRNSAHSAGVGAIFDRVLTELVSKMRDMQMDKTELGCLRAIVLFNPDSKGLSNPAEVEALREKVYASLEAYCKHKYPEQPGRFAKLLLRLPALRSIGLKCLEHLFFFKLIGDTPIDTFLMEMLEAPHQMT
How it was run: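 GeneBLAzer RXR-alpha-UAS-bla HEK 293T cells in medium with 2% charcoal-stripped FBS, pre-incubated 5 hr at 37 C, then exposed to compounds 16 hr. Beta-lactamase reporter read by FRET substrate, 2 hr room temperature, 460/530 nm emission.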

[13] = qHTS assay to identify small molecule antagonists of the retinoid acid receptor (RAR) signaling pathway - cell viability counter screen (AID 1159551); also: nearly all actives have a fitted effect of over 35% in size
How it was run: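 Cytotoxicity counter screen in C3RL4 cells: 6 h compound exposure with 1 uM retinol (final), viability from cellular ATP by luminescence.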

[14] = qHTS assay to identify small molecule antagonists of the estrogen related receptor (ERR) signaling pathway from Tox21 library - cell viability counter screen (AID 1224834); also: nearly all actives have a fitted effect of over 30% in size; also: potency is read from the fitted curve at half-maximal effect
How it was run: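 Cytotoxicity of test substances is gauged in the same ERR cells used for the antagonist screen, after 17.5 h of compound treatment at 37 C, by CellTiter-Fluor fluorescence measured after 30 min.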

[15] = qHTS assay to identify small molecule antagonists of the retinoid-related orphan receptor gamma (ROR-gamma) signaling pathway - cell viability counter screen (AID 1159520); also: nearly all actives have a fitted effect of over 50% in size; also: potency is read from the fitted curve at half-maximal effect
How it was run: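 Tet-on ROR gamma CHO cells (1,000/well) were plated 4 hr, given compounds in DMSO for 2 hr at 37 C, then induced with 1 uM final doxycycline for 16 hr. Viability was read as ATP by CellTiter-Glo luminescence after 30 min.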

[16] = molecular target: Nuclear receptor ROR-gamma (Homo sapiens) (UniProt P51449); assay: qHTS assay to identify small molecule antagonists of the retinoid-related orphan receptor gamma (ROR-gamma) signaling pathway (AID 1159521; also: nearly all actives have a fitted effect of over 50% in size; also: potency is read from the fitted curve at half-maximal effect)
How it was run: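 Tet-on RORγ CHO cells carrying a ROR response element–luciferase reporter were pretreated with compounds for 2 h, then induced with 1 uM (final) doxycycline hyclate for 16 h at 37 C. Antagonism was read as decreased ONE-Glo luminescence.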

[17] = qHTS assay to identify small molecule agonists of the retinoic acid receptor (RAR) signaling pathway (AID 1159553); settings: C3RL4 RARE luciferase reporter, agonist, 6 h; activation: at 73.3 µM (top of the series) unless noted; also: potency is read from the fitted curve at half-maximal effect
How it was run: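 Agonist activity was scored in C3RL4 cells bearing a retinoic acid response element luciferase construct. Cells were treated with compounds for 6 hr at 37 C, and luciferase signal was measured as luminescence.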

[18] = qHTS assay to identify small molecule antagonists of the estrogen related receptor signaling pathway with the pleiotropic PPARgamma coactivator (PGC) cell viability counter screen (AID 1224822;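 also: potency is read from the fitted curve at half-maximal effect; viability read after 17.5 h compound exposure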)
How it was run: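 Seed PGC/ERR cells (2,000/well); incubate 6 h at 37 C/5% CO2; pin-transfer compounds in DMSO; incubate 17.5 h at 37 C; add CellTiter-Fluor; after 30 min read fluorescence.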

Measured: Potency

CC(=O)[C@H]1CC[C@H]2[C@@H]3CCC4=CC(=O)CC[C@]4(C)[C@H]3CC[C@]12C
active: [4] 38.7 µM and 43.6 µM | [5] 48.3 µM and 30.6 µM | [7] 11.9 µM
inactive: [1] | [2] | [3] | [6] | [8] | [9]

[Cu+]
inactive: [10] | [1] | [11] | [2] | [12] | [4] | [13]

COc1cc(S(=O)(=O)O)c(C)cc1N=Nc1c(O)ccc2cc(S(=O)(=O)O)ccc12
inactive: [10] | [1] | [11] | [2] | [3] | [12] | [4]
active: [14] 27.3 µM

COc1cccc(OC)c1C(=O)O
inactive: [10] | [1] | [15] | [16] | [2] | [3] | [12] | [4] | [13] | [14]

CCCCC/C=C\C/C=C\CCCCCCCC(=O)O
inactive: [10] | [11] | [15] | [16] | [2] | [3] | [13] | [17] | [14]

CC(=O)c1ccc(C(C)=O)cc1
not listed: [6] | [7] | [8] | [9] | [11] | [18]
inactive: all other assays above

O=[N+]([O-])c1ccc(F)c(Cl)c1
not listed: [4] | [6] | [7] | [8] | [9] | [11] | [18]
inactive: all other assays above

CCC(CC)C(C)CCOC(C)=O (stereo not drawn)
not listed: [5] | [6] | [7] | [8] | [9] | [11] | [18]
inactive: all other assays above

C#C[C@]1(OC(C)=O)CC[C@H]2[C@@H]3CCC4=C/C(=N/O)CC[C@@H]4[C@H]3CC[C@@]21CC
inactive: [10] | [1] | [15] | [13] | [17]

O=C(O)CCN(C1(C(=O)NO)CCCC1)S(=O)(=O)c1ccc(Oc2ccc(F)cc2)cc1
inactive: [10] | [1] | [15] | [2] | [3] | [4] | [13] | [5] | [17] | [14]

CC(C)(C)c1ccc(C(O)CCCN2CCC(C(O)(c3ccccc3)c3ccccc3)CC2)cc1 (stereo not drawn)
inactive: [10] | [2] | [3] | [13] | [5]
active: [11] 21.3 µM | [15] 18.8 µM | [16] 13.3 µM | [4] 7.56 µM | [18] 22 µM | [14] 11.9 µM

[Cl][Pt-2]([Cl])([Cl])[Cl]
inactive: [1] | [11] | [16] | [2] | [4] | [13] | [17] | [14]

CC(C)=CCC1=C(O)c2ccccc2C(=O)C1=O
inactive: [1] | [2] | [4] | [13] | [5] | [17]
active: [16] 13.6 µM

CCCCOC(=O)CC
inactive: [10] | [11] | [15] | [16] | [2] | [3] | [4] | [13] | [5] | [17]

Sc1nc2ccccc2s1
inactive: [10] | [1] | [11] | [2] | [4] | [13] | [5] | [14]

CN1CCN(Cc2cc(-c3ccc4[nH]c(=O)oc4c3)co2)[C@@H](c2ccc(F)cc2)C1
active: [16] 26.3 µM | [14] 23.4 µM
inactive: [1] | [11] | [2] | [4] | [13]

O=c1oc2cc(O)ccc2c2oc3cc(O)ccc3c12
inactive: [10] | [11] | [15] | [16] | [2] | [3] | [4] | [13] | [14]
active: [17] 52.2 µM

O=C1c2ccccc2C(=O)N1SC1CCCCC1
active: [10] 48.9 µM | [11] 43.6 µM | [15] 48.5 µM and 54.5 µM | [16] 27.3 µM | [4] 48.9 µM and 49 µM | [14] 68.6 µM
inactive: [13]

CC(C)CCCCCOC(=O)CCS
inactive: [10] | [1] | [15] | [3] | [4] | [13] | [17] | [14]
